The test system of one test is CRL-7250. Put plainly: Cytotoxic Profiling of Annotated Libraries Using Quantitative High-Throughput Screening (AID 1296008). Further: nearly all actives have a fitted effect of over 60% in size. On max response: on the % scale 0 is the no-effect control and ±100 the full control effect. The following applies: Five cell lines viability, CellTiter-Glo ATP luminescence, 48-72 h; max response: stronger effect = lower value. The essentials:
(§1)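 Cytotoxicity was measured as CellTiter-Glo ATP luminescence, read after 10 min at room temperature. Compound treatment of the cells lasted 48 or 72 hr at 37 degrees Celsius in a qHTS format.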
In general terms: ATP-based viability assays read luminescence as a measure of living cells.

The test system of the next test is HEK293. The description is as above. The following applies: Five cell lines viability, CellTiter-Glo ATP luminescence, 48-72 h; max response: stronger effect = lower value. The essentials: as §1
Test [1] has as its system HaCat. The test is described as above. The following applies: Five cell lines viability, CellTiter-Glo ATP luminescence, 48-72 h; max response: stronger effect = lower value. The gist of the method:
as §1

A further test relates to KB-3-1. The description is as above. To be noted: Five cell lines viability, CellTiter-Glo ATP luminescence, 48-72 h; max response: stronger effect = lower value. The essentials:
as §1

In test [2] the test system is NIH3T3. The test is described as above. To be noted: Five cell lines viability, CellTiter-Glo ATP luminescence, 48-72 h; max response: stronger effect = lower value. The essentials: as §1
In the next test the test system is MCC-13. Put plainly: qHTS assay to identify novel small-molecules to repurpose for Merkel cell carcinoma treatment (AID 1296009). Further: nearly all actives have a fitted effect of over 60% in size. To be noted: MCC and control cell lines, CellTiter-Glo viability, 72 h; series mostly up to 46 µM. The gist of the method:
(§2)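 After compound transfer in DMSO, plates were kept 72 hr at 37 degree celsius. Luminescent ATP signal from CellTiter-Glo served as viability measure, normalized against DMSO and no-cell controls.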
Background: qHTS replaces the single test concentration by a dilution series.

Another test relates to MKL-1. Described as above. To be noted: MCC and control cell lines, CellTiter-Glo viability, 72 h; series mostly up to 46 µM. The gist of the method: as §2
For a further test, the system named is MKL-2. Described as above. The following applies: MCC and control cell lines, CellTiter-Glo viability, 72 h; series mostly up to 46 µM. The gist of the method:
as §2

The subject of test [3] is NIH3T3. The test is described as above. The following applies: MCC and control cell lines, CellTiter-Glo viability, 72 h; at 44.8 µM (top of the series) unless noted. The essentials: as §2
A further test has as its system UISO. Described as above. To be noted: MCC and control cell lines, CellTiter-Glo viability, 72 h; series mostly up to 46 µM. The essentials:
as §2

The next test has as its system WaGa. The description is as above. The following applies: MCC and control cell lines, CellTiter-Glo viability, 72 h; series mostly up to 46 µM. The gist of the method:
as §2

Another test deals with C33A. In words: Primary qHTS to identify gynecologic anti-cancer compounds using libraries of approved drugs and bioactive compounds (AID 1345084). Further: nearly all actives have a fitted effect of over 55% in size. The following applies: Gynecologic cancer cell panel viability, ATPlite luminescence, 48 h; series mostly up to 57.5 µM. The essentials:
(§3)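 ATP-based viability (ATPlite), 1,000 cells/well, 16 h pre-incubation, 48 h compound at 37 C, 5% CO2, 15 min RT before read.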

A further test concerns CAOV3. The test is described as above. The following applies: Gynecologic cancer cell panel viability, ATPlite luminescence, 48 h; series mostly up to 57.5 µM. The essentials:
as §3

The next test relates to CASKI. The description is as above. The following applies: Gynecologic cancer cell panel viability, ATPlite luminescence, 48 h; series mostly up to 57.5 µM. The gist of the method: as §3
In the next test the test system is Es-2. Described as above. The following applies: Gynecologic cancer cell panel viability, ATPlite luminescence, 48 h; series mostly up to 57.5 µM. The gist of the method: as §3
The subject of the next test is W2. In words: qHTS profiling for inhibitors of Plasmodium falciparum proliferation (AID 504749). Further: nearly all actives have a fitted effect of over 60% in size. The following applies: P. falciparum in erythrocytes, SYBR Green DNA, 72 h; series mostly up to 28.7 µM. The gist of the method: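 Three-day growth assay of blood-stage parasites in erythrocytes (0.3% parasitemia, 2.5% hematocrit) at 37 C, 5% CO2, quantified by SYBR Green DNA staining after overnight detergent lysis.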

The test system of the next test is MCC-26. Put plainly: qHTS assay to identify novel small-molecules to repurpose for Merkel cell carcinoma treatment (AID 1296009). Further: nearly all actives have a fitted effect of over 60% in size. The following applies: MCC and control cell lines, CellTiter-Glo viability, 72 h; series mostly up to 46 µM. The gist of the method: as §2
The next test relates to HeLa. In words: Primary qHTS to identify gynecologic anti-cancer compounds using libraries of approved drugs and bioactive compounds (AID 1345084). Further: nearly all actives have a fitted effect of over 55% in size. To be noted: Gynecologic cancer cell panel viability, ATPlite luminescence, 48 h; series mostly up to 57.5 µM. The gist of the method:
as §3

The test system of test [4] is HACAT. Put plainly: qHTS assay to identify novel small-molecules to repurpose for Merkel cell carcinoma treatment (AID 1296009). Further: nearly all actives have a fitted effect of over 60% in size. The following applies: MCC and control cell lines, CellTiter-Glo viability, 72 h; at 44.8 µM (top of the series) unless noted. The gist of the method:
as §2

The structures appear in SMILES notation. Several values for one entry are separate records, joined by “and”; a condition that tells them apart may be missing. Equal values may be shown once. Results filed as inconclusive are left out. A structure can be active in one record and inactive in another. Activity calls are given as the source filed them. The call rests on the fitted dose curve; in most records, active means well fitted curve in the direction sought with a large enough effect; inconclusive means small, poorly fitted or top-dose-only effect, or another doubt; inactive means no such curve, though single readings can be large; an effect the other way counts as inactive or inconclusive.
Potency means the concentration at half of the fitted maximal effect.

Turning to `CCC(=O)O[C@]1(C(=O)CCl)[C@@H](C)C[C@H]2[C@@H]3CCC4=CC(=O)C=C[C@]4(C)[C@@]3(F)[C@@H](O)C[C@@]21C`, the max response is -12.4% (inactive) in the test with CRL-7250; -0.886% (inactive) with HEK293; -4.36% (inactive) and -8.18% (inactive) with HaCat [1]; -5.78% (inactive) and 1.04% (inactive) in the test with KB-3-1; -2.25% (inactive) in the test on NIH3T3 [2]. The molecule was called inactive with CRL-7250, in the test on NIH3T3 [2] and in the test with NIH3T3 [3]. For the same molecule, the Potency result in the test on MCC-13, in the test with MKL-1, with MKL-2, in the test with UISO, in the test with WaGa and with C33A was “inactive” throughout. The Potency result with CAOV3, in the test on CASKI and in the test with Es-2 was “inactive” each time.

In the case of `COc1cc2c(Nc3ccc(Br)cc3F)ncnc2cc1OCC1CCN(C)CC1`, the Potency in the test on W2 was 3.38 µM (active); in the test on CRL-7250, 18.7 µM (active); in the test on HEK293, 26.4 µM (active); with HaCat [1] it was 7.31 µM (active); with NIH3T3 [2], 5.9 µM (active) and 5.17 µM (active); in the test on MCC-13, 23.5 µM (active) and inactive. The Potency was 20.9 µM (active) and inactive in the test with UISO; “inactive and 22.4 µM (active)” in the test with C33A. Also, the molecule was classed as inactive in the test on CRL-7250, in the test with NIH3T3 [2] and with NIH3T3 [3]. For the same molecule, the max response with HEK293 was -4.93% (inactive); with HaCat [1], 0.174% (inactive); in the test with KB-3-1 it was -19.6% (inactive). The Potency result in the test with MCC-26, with MKL-1, with MKL-2, with WaGa, in the test with CAOV3 and in the test on CASKI was “inactive” in each case. In addition, the Potency entry with Es-2 and in the test with HeLa was “inactive” throughout.

Regarding `COC(=O)Nc1nc2ccc(S(=O)c3ccccc3)cc2[nH]1` (centres undefined), the Potency in the test on CRL-7250 is 7.5 µM (active); with HEK293, 841 nM (active) and 16.6 µM (active); with NIH3T3 [2], 1.06 µM (active); in the test on Es-2, 3.55 µM (active); in the test on HeLa it was 2.82 µM (active). Also, in the test with CRL-7250, the max response was -3.6% (inactive). For the same molecule, the result in the test with HaCat [1] and in the test on HACAT [4] was inactive. Moreover, the Potency entry with MCC-26 and in the test on CAOV3 was “inactive” throughout.

Turning to `C[C@]12C=CC(=O)C=C1CC[C@@H]1[C@@H]2C(=O)C[C@@]2(C)[C@H]1CC[C@]2(O)C(=O)CO`, the Potency result with W2, with MCC-13, with MCC-26, in the test on MKL-1, in the test with MKL-2 and in the test on UISO was “inactive” each time. Further, the Potency entry in the test with WaGa, in the test with C33A, in the test with CAOV3, with CASKI, in the test with Es-2 and with HeLa was “inactive” throughout. The max response with CRL-7250 is 2.58% (inactive); in the test with HEK293 it was -4.32% (inactive) and 0.184% (inactive); in the test on HaCat [1], -8.77% (inactive) and -10.7% (inactive); with KB-3-1, 9.07% (inactive) and 4.76% (inactive); in the test on NIH3T3 [2] it was -5.75% (inactive). Moreover, the result in the test on CRL-7250, in the test with NIH3T3 [2] and in the test with NIH3T3 [3] was inactive.

For `Cn1nnc2c(C(N)=O)ncn2c1=O`, the Potency entry with W2, with MCC-13, with MKL-1, with MKL-2, in the test on UISO and with WaGa was “inactive” each time. Moreover, the Potency result in the test on C33A, with CAOV3, with CASKI and in the test on Es-2 was “inactive” in each case. For the same molecule, the max response in the test on CRL-7250 is 3.05% (inactive); in the test on HEK293, 1.76% (inactive) and -7.24% (inactive); with HaCat [1], 0.848% (inactive); in the test with KB-3-1, 3.98% (inactive) and 7.43% (inactive); with NIH3T3 [2] it was -16.1% (inactive). In addition, the call in the test with CRL-7250, with HaCat [1], in the test on NIH3T3 [2], in the test on HACAT [4] and in the test with NIH3T3 [3] was inactive.

The values above are taken from PubChem BioAssay (NCATS).
